Assay results published in the supplement of paper PMC8975748.
Counter-ions that a name gives are not always drawn. ± gives the standard deviation of the averaged measurements.

Legend:
[1] = test system: Saccharomyces cerevisiae BY4741 SeMeCo community; assay: mean cell size (pixel area) (pixels); higher = larger cells; conditions: 10 µM; 24 h; SM minimal medium
How it was run: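 Mean cell pixel area per well was measured in a four-plasmid fluorescent community of Saccharomyces cerevisiae BY4741, where every plasmid complements one auxotrophy and carries a fluorescent marker. Cells from an overnight preculture at OD600 = 1.0 were diluted to OD600 = 0.3 and dispensed at 70 µl into 384-well plates acoustically predosed with drug to a final 10 µM in SM medium. Incubation lasted 24 h, followed by paraformaldehyde fixation, automated confocal imaging and analysis in Harmony. Reported figures are averaged over 3 replicates. Same SeMeCo high-content imaging drug screen: Selleck FDA-approved drugs at 10 µM, 24 h in SM medium, 384-well plates, 3 replicates.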

[2] = test system: Saccharomyces cerevisiae BY4741 SeMeCo community; assay: z-score of prototroph abundance vs DMSO median; higher = larger share of this subpopulation than in DMSO controls; conditions: 10 µM; 24 h; SM minimal medium; subpopulation (auxotrophy): Prototroph
How it was run: (§1)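 Automated confocal microscopy of paraformaldehyde-fixed cells was used to follow a Saccharomyces cerevisiae BY4741 community carrying four plasmids, each restoring one auxotrophy and encoding a distinct fluorescent protein. The community was pre-grown overnight to OD600 1.0, diluted to 0.3, and added at 70 µl to 384-well plates acoustically predosed with library drugs (10 µM final) for 24 h of growth in minimal SM medium. Single-auxotroph fluorescent strains set thresholds and autofluorescence correction, and each subpopulation's abundance was scored as a z-score against the vehicle-well median.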

[3] = test system: Saccharomyces cerevisiae BY4741 SeMeCo community; assay: z-score of subpopulation abundance vs DMSO median, subpopulation auxotrophic for M; higher = larger share of this subpopulation than in DMSO controls; conditions: 10 µM; 24 h; SM minimal medium; subpopulation (auxotrophy): M
How it was run: as §1

[4] = test system: Saccharomyces cerevisiae BY4741 SeMeCo community; assay: z-score of subpopulation abundance vs DMSO median, subpopulation auxotrophic for L; higher = larger share of this subpopulation than in DMSO controls; conditions: 10 µM; 24 h; SM minimal medium; subpopulation (auxotrophy): L
How it was run: as §1

[5] = test system: Saccharomyces cerevisiae BY4741 SeMeCo community; assay: z-score of subpopulation abundance vs DMSO median, subpopulation auxotrophic for U; higher = larger share of this subpopulation than in DMSO controls; conditions: 10 µM; 24 h; SM minimal medium; subpopulation (auxotrophy): U
How it was run: as §1

[6] = test system: Saccharomyces cerevisiae BY4741 SeMeCo community; assay: z-score of subpopulation abundance vs DMSO median, subpopulation auxotrophic for H; higher = larger share of this subpopulation than in DMSO controls; conditions: 10 µM; 24 h; SM minimal medium; subpopulation (auxotrophy): H
How it was run: as §1

[7] = test system: Saccharomyces cerevisiae BY4741 SeMeCo community; assay: z-score of subpopulation abundance vs DMSO median, subpopulation auxotrophic for LU; higher = larger share of this subpopulation than in DMSO controls; conditions: 10 µM; 24 h; SM minimal medium; subpopulation (auxotrophy): LU
How it was run: as §1

[8] = test system: Saccharomyces cerevisiae BY4741 SeMeCo community; assay: z-score of subpopulation abundance vs DMSO median, subpopulation auxotrophic for LM; higher = larger share of this subpopulation than in DMSO controls; conditions: 10 µM; 24 h; SM minimal medium; subpopulation (auxotrophy): LM
How it was run: as §1

[9] = test system: Saccharomyces cerevisiae BY4741 SeMeCo community; assay: z-score of subpopulation abundance vs DMSO median, subpopulation auxotrophic for HM; higher = larger share of this subpopulation than in DMSO controls; conditions: 10 µM; 24 h; SM minimal medium; subpopulation (auxotrophy): HM
How it was run: as §1

[10] = test system: Saccharomyces cerevisiae BY4741 SeMeCo community; assay: z-score of subpopulation abundance vs DMSO median, subpopulation auxotrophic for HU; higher = larger share of this subpopulation than in DMSO controls; conditions: 10 µM; 24 h; SM minimal medium; subpopulation (auxotrophy): HU
How it was run: as §1

[11] = test system: Saccharomyces cerevisiae BY4741 SeMeCo community; assay: z-score of subpopulation abundance vs DMSO median, subpopulation auxotrophic for UM; higher = larger share of this subpopulation than in DMSO controls; conditions: 10 µM; 24 h; SM minimal medium; subpopulation (auxotrophy): UM
How it was run: as §1

[12] = test system: Saccharomyces cerevisiae BY4741 SeMeCo community; assay: z-score of subpopulation abundance vs DMSO median, subpopulation auxotrophic for HL; higher = larger share of this subpopulation than in DMSO controls; conditions: 10 µM; 24 h; SM minimal medium; subpopulation (auxotrophy): HL
How it was run: as §1

[13] = test system: Saccharomyces cerevisiae BY4741 SeMeCo community; assay: z-score of subpopulation abundance vs DMSO median, subpopulation auxotrophic for HLU; higher = larger share of this subpopulation than in DMSO controls; conditions: 10 µM; 24 h; SM minimal medium; subpopulation (auxotrophy): HLU
How it was run: as §1

[14] = test system: Saccharomyces cerevisiae BY4741 SeMeCo community; assay: z-score of subpopulation abundance vs DMSO median, subpopulation auxotrophic for HLM; higher = larger share of this subpopulation than in DMSO controls; conditions: 10 µM; 24 h; SM minimal medium; subpopulation (auxotrophy): HLM
How it was run: as §1

[15] = test system: Saccharomyces cerevisiae BY4741 SeMeCo community; assay: z-score of subpopulation abundance vs DMSO median, subpopulation auxotrophic for HUM; higher = larger share of this subpopulation than in DMSO controls; conditions: 10 µM; 24 h; SM minimal medium; subpopulation (auxotrophy): HUM
How it was run: as §1

[16] = test system: Saccharomyces cerevisiae BY4741 SeMeCo community; assay: z-score of subpopulation abundance vs DMSO median, subpopulation auxotrophic for LUM; higher = larger share of this subpopulation than in DMSO controls; conditions: 10 µM; 24 h; SM minimal medium; subpopulation (auxotrophy): LUM
How it was run: as §1

[17] = test system: Saccharomyces cerevisiae BY4741 SeMeCo community; assay: z-score of subpopulation abundance vs DMSO median, subpopulation auxotrophic for HLUM; higher = larger share of this subpopulation than in DMSO controls; conditions: 10 µM; 24 h; SM minimal medium; subpopulation (auxotrophy): HLUM
How it was run: as §1

| Compound | mean cell size [1] | z-score of prototroph abundance [2] | z-score of subpopulation abundance [3] | z-score of subpopulation abundance [4] | z-score of subpopulation abundance [5] | z-score of subpopulation abundance [6] | z-score of subpopulation abundance [7] | z-score of subpopulation abundance [8] | z-score of subpopulation abundance [9] | z-score of subpopulation abundance [10] | z-score of subpopulation abundance [11] | z-score of subpopulation abundance [12] | z-score of subpopulation abundance [13] | z-score of subpopulation abundance [14] | z-score of subpopulation abundance [15] | z-score of subpopulation abundance [16] | z-score of subpopulation abundance [17] |
| --- | --- | --- | --- | --- | --- | --- | --- | --- | --- | --- | --- | --- | --- | --- | --- | --- | --- |
| CCCc1cc(C(N)=S)ccn1 [Protionamide] | 12.4 ± 0.19 | 0.19 | 0.32 | 0.04 | -0.66 | -0.56 | -0.68 | 0.16 | 0.36 | -0.73 | 0.32 | -0.83 | -0.42 | -0.03 | 0.47 | -0.28 | -0.96 |
| COc1cnc(NS(=O)(=O)c2ccc(N)cc2)nc1 [Sulfameter] | 12.53 ± 0.07 | 0 | 0.05 | -0.37 | 0.75 |  | 1.19 | -0.51 | 0.07 | -0.1 | 0.21 | -0.38 | -0.26 | 0.42 | 0.14 | 0.64 | -0.07 |
| O=C1NC(=O)C(c2ccccc2)(c2ccccc2)N1 [Phenytoin] | 12.39 ± 0.12 | -0.03 | 0.07 | -0.25 | 0.51 |  | 0.23 | 0.5 | -0.81 | -0.49 | 0.49 | -0.93 | -0.45 | -0.09 | 0.18 | 0.38 | -0.04 |
| OCCN1CCN(CCCN2c3ccccc3Sc3ccc(C(F)(F)F)cc32)CC1 [Fluphenazine dihydrochloride] | 12.4 ± 0.097 | -0.57 | -0.08 | 1.3 | -0.38 | 1.1 | 0.63 | 0.55 | 0.59 | 0.37 | -1.12 | 1.51 | 1.24 | 1.11 | -0.44 | 0.9 | 0.51 |
| O=C(O)CCCCCCCC(=O)O [Azelaic acid] | 12.4 ± 0.2 | -0.32 | 0.44 | -0.32 | 0.62 | 0.43 | 1.26 | 0.3 | -0.04 | 0.63 | -0.2 | -0.5 | 0.77 | -0.07 | 0.47 | -0.32 | 1.13 |
| O=C1CN(/N=C/c2ccc([N+](=O)[O-])o2)C(=O)N1 [Nitrofurantoin] | 12.47 ± 0.1 | 0.19 | 0.84 | -0.13 | -0.25 | -0.05 | -0.11 | -0.69 | -0.67 | -0.72 | 0.27 | 0.1 | -0.69 | -0.2 | -0.82 | -0.21 | -0.04 |
| Cc1cc(=O)n(-c2ccccc2)n1C [Antipyrine] | 12.6 ± 0.13 | 0.87 | 0.62 | -0.59 | -0.44 | -1.04 | -0.69 | -0.72 | -0.59 | -0.64 | -1.23 | -0.85 | -0.53 | -0.18 | -0.77 | 0.02 | -0.47 |
